Compounds without any hit were thinned out: in the full panel of roughly 79,000, 15% have a hit. Active and inactive are the calls of the source. No stated cut-off is given here; in the data, active means growth inhibition above about 70%; inactive means the rest.
Experiments:
[1] = NCI Yeast Anticancer Drug Screen. Data for the rad52 strain (AID 147);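 further: 0% = growth of vehicle-treated control cultures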; details: S. cerevisiae rad52 mutant growth inhibition, stronger effect = higher value
Method in brief: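 Screen used a yeast mutant impaired in DNA repair. After compound exposure, growth was measured. Values reflect inhibition compared with vehicle-treated cells.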

[2] = NCI Yeast Anticancer Drug Screen. Data for the wt1 strain (AID 149);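 further: 0% = growth of vehicle-treated wt1 cultures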; details: S. cerevisiae wt1 strain (SPY 50644) growth inhibition, stronger effect = higher value
Method in brief: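 Using yeast strain wt1, compound-induced growth inhibition was determined against vehicle-treated cultures.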

[3] = NCI Yeast Anticancer Drug Screen. Data for the rad50EPP+ strain (AID 151);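 further: 0% = growth of vehicle-treated control cultures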; details: S. cerevisiae rad50 mutant strain, stronger effect = higher value
Method in brief: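 Exposing the rad50EPP+ strain to each compound, growth was compared with vehicle-only cultures to give inhibition.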

[4] = NCI Yeast Anticancer Drug Screen. Data for the mgt1 strain (AID 153); details: S. cerevisiae mgt1 mutant growth inhibition, stronger effect = higher value
Method in brief: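 Genetically defined yeast (mgt1) treated with compound; inhibition of growth expressed against vehicle-treated controls.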

[5] = NCI Yeast Anticancer Drug Screen. Data for the rad50 strain (AID 155);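 further: 0% = growth of vehicle-only cultures of the same strain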; details: S. cerevisiae rad50 strain growth inhibition, stronger effect = higher value
Method in brief: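 Relative growth inhibition (compound vs vehicle) was measured in yeast with a defined repair-gene alteration.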

[6] = NCI Yeast Anticancer Drug Screen. Data for the mec2-1 strain (AID 157); details: S. cerevisiae mec2-1 strain, stronger effect = higher value
Method in brief: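 Readout is yeast growth inhibition, normalised to vehicle-treated controls, in the mec2-1 strain exposed to compound.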

[7] = NCI Yeast Anticancer Drug Screen. Data for the rad14 strain (AID 159);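 further: 0% = growth of vehicle-treated control cultures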; details: S. cerevisiae rad14 strain growth inhibition, stronger effect = higher value
Method in brief: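 Screen for anticancer potential: a yeast strain altered in DNA damage repair is grown with compound, and reduced growth is quantified against vehicle controls.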

[8] = NCI Yeast Anticancer Drug Screen. Data for the sgs1 mgt1 strain (AID 161);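 further: 0% = growth of cultures given vehicle only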; details: S. cerevisiae sgs1 mgt1 strain, stronger effect = higher value
Method in brief: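 Growth of a repair-deficient yeast mutant was monitored after compound treatment and expressed as inhibition relative to vehicle-treated cultures.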

[9] = NCI Yeast Anticancer Drug Screen. Data for the CLN2oe strain (AID 163);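 further: 0% = growth of vehicle-only control cultures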; details: S. cerevisiae CLN2oe strain, stronger effect = higher value
Method in brief: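 Values reflect how much compound exposure reduced yeast growth, referenced to vehicle-exposed cells. Assay organism is a strain with a defined genetic change affecting cell-cycle control.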

[10] = NCI Yeast Anticancer Drug Screen. Data for the cln2 rad14 strain (AID 165);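 further: 0% = growth equal to vehicle treated cultures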; details: S. cerevisiae cln2 rad14 strain, stronger effect = higher value
Method in brief: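 Relative to vehicle controls, growth inhibition of compound-treated cln2 rad14 yeast was recorded.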

[11] = NCI Yeast Anticancer Drug Screen. Data for the bub3 strain (AID 167); details: S. cerevisiae bub3 mutant strain, stronger effect = higher value
Method in brief: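 Screening used yeast with an engineered genetic alteration affecting cell cycle control. Compound-exposed cultures were compared with vehicle cultures, and reduced growth was taken as inhibition.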

[12] = NCI Yeast Anticancer Drug Screen. Data for the wt2 strain (AID 169);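 further: 0% = growth of vehicle-treated yeast cultures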; details: S. cerevisiae wt2 strain growth inhibition, stronger effect = higher value
Method in brief: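 Values express reduction in yeast growth under compound treatment, referenced to vehicle-treated cells.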

[13] = NCI Yeast Anticancer Drug Screen. Data for the mlh1 strain (AID 171);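 further: 0% = growth of vehicle-treated control cultures of the same strain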; details: S. cerevisiae mlh1 strain growth inhibition, stronger effect = higher value
Method in brief: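 Steps: expose the defined-mutant yeast strain to compound; expose a parallel culture to vehicle; measure growth; express compound effect as inhibition relative to the vehicle culture.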

[14] = NCI Yeast Anticancer Drug Screen. Data for the sgs1 strain (AID 173);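 further: 0% = growth of vehicle-only control cultures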; details: S. cerevisiae sgs1 mutant, stronger effect = higher value
Method in brief: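 Treat defined-mutant yeast with compound; measure growth; calculate inhibition relative to vehicle-treated cells.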

[15] = NCI Yeast Anticancer Drug Screen. Data for the mlh1 rad18 strain (AID 175); details: S. cerevisiae mlh1 rad18 strain growth inhibition, stronger effect = higher value
Method in brief: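 Test agents were incubated with a yeast strain of defined genotype (DNA damage repair defect). Inhibition of growth was derived by comparison with vehicle-exposed cultures.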

[16] = NCI Yeast Anticancer Drug Screen. Data for the rad18 strain (AID 177); details: S. cerevisiae rad18 mutant growth inhibition, stronger effect = higher value
Method in brief: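 A genetically defined yeast mutant impaired in DNA damage repair was treated with test compounds, then its growth was measured against cultures receiving vehicle alone.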

[17] = at 5.0 µM (retest, dose inferred, filed as 0.5)
[18] = at 50.0 µM (retest, dose inferred, filed as 5.0)

Measured: growth inhibition

O=C1CSC(/C=C/c2ccccc2)N1c1ccc(-c2ccc(-n3c(-c4ccccc4)nc4ccccc4c3=O)cc2)cc1 (stereo not drawn)
inactive: [1]; at 1.2 µM -2% | [1]; at 3.7 µM 1% | [1]; at 11.0 µM 4% | [1]; at 33.0 µM 15% | [1]; at 100.0 µM 61% | [2]; at 1.2 µM -2% | [2]; at 3.7 µM -2% | [2]; at 11.0 µM -3% | [2]; at 33.0 µM -6% | [2]; at 100.0 µM 14% | [3]; at 1.2 µM 2% | [3]; at 3.7 µM 10% | [3]; at 11.0 µM 19% | [3]; at 33.0 µM 28% | [3]; at 100.0 µM 29% | [4]; at 1.2 µM -2% | [4]; at 3.7 µM -2% | [4]; at 11.0 µM -4% | [4]; at 33.0 µM 19% | [5]; at 1.2 µM -1% | [5]; at 3.7 µM 3% | [5]; [17] -9% | [5]; at 11.0 µM 5% | [5]; at 33.0 µM 22% | [5]; at 100.0 µM 58% | [6]; at 1.2 µM -1% | [6]; at 3.7 µM 0% | [6]; [17] 0% | [6]; at 11.0 µM 1% | [6]; at 33.0 µM 7% | [6]; [18] 45% | [6]; at 50.0 µM 42.5% | [6]; at 100.0 µM 67% | [7]; at 1.2 µM 1% | [7]; at 3.7 µM 2% | [7]; at 11.0 µM 9% | [7]; at 33.0 µM 31% | [8]; [17] -1% | [8]; [18] 5% | [9]; at 1.2 µM 2% | [9]; at 3.7 µM -1% | [9]; at 11.0 µM -6% | [9]; at 33.0 µM -9% | [9]; at 100.0 µM 22% | [10]; [17] 9% | [10]; [18] 42% | [10]; at 50.0 µM 32.5% | [11]; at 1.2 µM 4% | [11]; at 3.7 µM 12% | [11]; [17] -6% | [11]; at 11.0 µM 22% | [11]; at 33.0 µM 35% | [11]; [18] 65% | [12]; at 1.2 µM -3% | [12]; at 3.7 µM -3% | [12]; at 11.0 µM -4% | [12]; at 33.0 µM 5% | [12]; at 100.0 µM 62% | [13]; at 1.2 µM -2% | [13]; at 3.7 µM -1% | [13]; at 11.0 µM -2% | [13]; at 33.0 µM 18% | [14]; at 1.2 µM -2% | [14]; at 3.7 µM -2% | [14]; at 11.0 µM 0% | [14]; at 33.0 µM 17% | [14]; at 100.0 µM 61% | [15]; [17] -6% | [16]; at 1.2 µM -3% | [16]; at 3.7 µM 1% | [16]; at 11.0 µM 5% | [16]; at 33.0 µM 13% | [16]; at 100.0 µM 46%
active: [4]; at 100.0 µM 81% | [5]; [18] 78% | [5]; at 50.0 µM 75.5% | [7]; at 100.0 µM 79% | [8]; at 50.0 µM 87.2% | [11]; at 50.0 µM 75% | [11]; at 100.0 µM 79% | [13]; at 100.0 µM 77% | [15]; [18] 91% | [15]; at 50.0 µM 84.3%
